Compound activity deposited in PubChem BioAssay by several laboratories.
GASC-1 inh: blocks human GASC-1 demethylase activity. Q9H3R0. GST-JMJD2C(1-420) H3K9me3 demethylation, DELFIA europium. inhibition, % at 2.35 µM. 330,000 compounds, 0.069% hits. AID 2099;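 active means more than half of a compound's replicate wells show inhibition beyond 50%, single wells judged on their own value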;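 further: signal counts dimethyl H3K9 product captured on neutravidin plate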
SMARCA2 act: activators of SMARCA2 function | 370,000 compounds, 1% hits | activation, % at 9.1 µM | MG213 cells, MMTV-luciferase reporter, dexamethasone, overnight; in the data active means activation above about 7.8%
M18AAP inhibitor: blocks P. falciparum M18 aspartyl aminopeptidase; AID 1822; inhibition, % at 7.35 µM; recombinant PfM18AAP, H-Glu-NHMec fluorogenic cleavage; 290,000 compounds, 1.2% hits;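 active means inhibition above the campaign mean inhibition over all tested compounds plus 3 SD, cut at about 28% in these data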
beta cell repl: MIN6 beta-cell proliferation induction; MIN6 cells proliferation, ATPlite luminescence, 48 h; cells starved in 0.2% serum; 100% = growth in 10% serum; proliferation, % at 10 µM; 330,000 compounds, 0.29% hits; AID 2380;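 active means compounds whose signal lies at least 3.5 SD above the mean of all wells on their plate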
ALR H2O2 inh: blocks human ALR sulfhydryl oxidase activity; P55789; purified ALR, DTT oxidation, H2O2 HRP-luminol luminescence; inhibition, % (test concentration not listed); 290,000 compounds, 3.8% hits;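 active means mean replicate inhibition above about 79%, with every replicate also reaching it, limit read from the data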
Target sequence (P55789 whole entry, looked up): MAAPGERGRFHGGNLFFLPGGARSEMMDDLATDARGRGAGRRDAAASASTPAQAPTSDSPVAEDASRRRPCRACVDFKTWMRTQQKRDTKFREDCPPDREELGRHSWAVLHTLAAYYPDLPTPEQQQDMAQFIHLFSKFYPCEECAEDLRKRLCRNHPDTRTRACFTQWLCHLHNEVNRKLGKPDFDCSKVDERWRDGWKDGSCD
Granule exo inh: blocks lytic granule exocytosis | TALL-104 LAMP-1 surface exposure, flow cytometry; cells stimulated with thapsigargin and PMA | inhibition, % at 10 µM | 360,000 compounds, 0.66% hits | AID 651702;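 active means inhibition above about 55%, limit read from the data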
Hits are given with their value; i = inactive; nt = not tested or not shown; ! = repeats disagree. An excerpt weighted towards active compounds, which were near 5.4% of everything screened.

SMILES	GASC-1 inh	SMARCA2 act	M18AAP inhibitor	beta cell repl	ALR H2O2 inh	Granule exo inh
CC(C)c1ccc(CN(C(=O)c2cc3ccccc3oc2=O)C2CCS(=O)(=O)C2)cc1 (configuration not stated)	i	i	i	i	i	i
O=C(COCc1ccccc1)NC1CCCCN(Cc2cccc(Cl)c2)C1=O (configuration not stated)	nt	i	nt	nt	nt	nt
CCCCCCCCN1C(=O)[C@@H](CC(=O)NCCCN2CCCC2=O)C[C@@]2(C(=O)OC)C1=C[C@H](COCc1ccccc1)O[C@@H]2C	nt	i	nt	nt	nt	nt
Cc1ccc2c(c1C)-c1c(ccc(C)c1C)C(=O)C2=O	nt	i	nt	nt	nt	106
COC(=O)c1ccc(O)c(Sc2cc(C(=O)OC)ccc2O)c1	i	i	i	i	88	i
O=C(CSc1ccc2ccccc2c1)NCCCN1CCCC1=O	i	i	i	i	99.8	i
Cc1cccc(NC(=S)NNC(=O)c2cccc([N+](=O)[O-])c2)c1	i	i	i	i	i	i
CCOC(=O)CSc1nnc(NCC(=O)OC(C)C)c(=O)[nH]1	i	i	i	i	97.1	i
c1ccc(CN2CCC(=NNc3nc4ccccc4[nH]3)CC2)cc1	i	i	i	i	99	i
Cc1ccnc(SCC(=O)Nc2sccc2C#N)n1	i	i	i	i	i	i
COc1ccc(NC2CCCN(C(=O)c3oc(C)cc3C)C2)cc1OC (configuration not stated)	i	i	i	i	100	i
COc1ccc(N2CCN(c3cc(C)c4cccc(C)c4n3)CC2)cc1	i	i	i	i	i	i
CCCNC(=O)C[C@H]1CC[C@H]2[C@@H](COc3ccc(NC(=O)Nc4ccc(C#N)cc4)cc3C(=O)N2C)O1	nt	i	nt	nt	nt	nt
Oc1cccc(/C=N/NC(=S)NCCN2CCOCC2)c1O	i	i	28.9	i	99.6	i
Cc1ccc(-c2nnc(SCC(=O)N3CCOCC3)nc2-c2ccc(C)cc2)cc1	i	i	i	i	95	i
O=C(c1cccs1)N1CCN(c2ccccc2)CC1	i	i	i	i	98	i
C=C1CCC2C(C)(C)CCC[C@]2(C)[C@H]1CC1=C(O)C(=O)C(CO)=CC1=O (some centres not stated)	nt	i	nt	nt	nt	nt
COc1ccc(/C=C2/C(=O)ON=C2c2ccccc2)cc1OC	i	i	i	i	i	i
CC(C)(C)C1CCC(=NNc2nc3ccccc3[nH]2)CC1 (configuration not stated)	i	i	i	i	98	i
CC(C)C[C@@H]1COc2cc(Br)ccc2S(=O)(=O)N1Cc1cn(Cc2ccc(F)cc2)nn1	nt	i	nt	nt	nt	nt
O=C(Cn1nc(C(F)F)cc1C(F)F)NNC(=S)Nc1ccc(F)cc1	i	i	i	i	i	i
O=C(NCCO)C1(C(=O)C2CC2)CC(c2ccccn2)=NO1 (configuration not stated)	nt	i	nt	nt	nt	nt
CN(C)c1ccc(C(C(=O)NCC2CCCO2)N(Cc2ccco2)C(=O)c2snc(C(N)=O)c2N)cc1 (configuration not stated)	i	i	i	i	nt	i
CC(=O)C1=C(C)NC(=S)NC1c1ccccc1 (configuration not stated)	nt	i	nt	nt	nt	nt
COc1cc(N)ccc1Nc1c2ccccc2nc2ccccc12	nt	nt	nt	nt	nt	i
SMILES	GASC-1 inh	SMARCA2 act	M18AAP inhibitor	beta cell repl	ALR H2O2 inh	Granule exo inh
N#Cc1ccc(S(=O)(=O)NCC2CCN(C(=O)C(=O)c3cc4ccccc4o3)CC2)cc1	nt	i	nt	nt	nt	nt
COC(=O)C1CCN(C(=O)C2CC(=O)N(c3ccc(OC)cc3)C2c2ccc(OC)cc2)CC1 (configuration not stated)	nt	i	nt	nt	nt	nt
CC(=NNc1nc2ccccc2o1)c1cc2ccccc2cn1	nt	i	nt	nt	nt	101
CC1=CC(=O)c2c(O)ccc(O)c2C1=O	nt	nt	34.7	nt	i	nt
O=C(Nc1ccc2c(c1)OCCO2)N1CCN(c2ccccc2)CC1	i	i	i	i	90.5	i
CC(=O)Nc1cc(-c2cccc(F)c2)cn2c(-c3ccc(F)cc3)cnc12	nt	i	nt	nt	nt	i
CCOc1ccc(-n2ccnc(SCC(=O)Nc3ccc(CC)cc3)c2=O)cc1	i	i	nt	i	99	i
C=CCN1[C@@H](Cc2ccccc2)COc2cc(F)ccc2S1(=O)=O	nt	i	nt	nt	nt	nt
O=C(CCN1C(=O)/C(=C\c2cccc(Br)c2)SC1=S)NCCCN1CCOCC1	i	i	i	i	i	75
CCc1c(C)sc(NC(=O)c2ccco2)c1C(=O)N1CCCCC1	i	i	i	i	81	i
S=c1[nH]nc(C2CCCCC2)n1/N=C/c1ccncc1	i	i	i	i	i	i
Cc1csc2nc(CSc3ccc(Cl)cc3)cn12	i	nt	i	i	92	i
O=C(Nc1nnc(Cc2ccccc2)s1)c1ccco1	i	i	i	i	i	i
COc1ccccc1OCc1ccc(C(=O)NN)o1	i	i	i	i	90	i
O=[N+]([O-])c1ccc(Cl)c(C2Nc3cccc4cccc(c34)N2)c1	i	i	i	i	i	55.6
Cc1cc(C)cc(NC(=O)NCC2CCN(Cc3cc(C)ccc3C)CC2)c1	i	i	i	i	i	i
Cc1ccc(N(C(=O)c2cccs2)C2C=CS(=O)(=O)C2)cc1 (configuration not stated)	i	i	i	i	95.7	i
C[C@@H]1ON(C)[C@H]2C[C@H]3c4[nH]c5c(-c6ccc(F)cc6)cccc5c4CCN3C(=O)[C@@H]12	nt	i	nt	nt	nt	nt
Cc1ccccc1C(=O)NNC(=S)NC(=O)c1cccnc1	i	i	i	i	i	i
Cc1cc(CNC(=O)Cn2nc(C)c([N+](=O)[O-])c2C)c2ccccc2n1	i	i	i	i	i	57.6
CCOC(=O)CS(=O)(=O)c1nc(-c2ccccc2)cc(C(F)(F)F)n1	i	i	i	i	98	i
CC(=O)Nc1ccc(SCC(=O)c2cc(C)n(C)c2C)cc1	i	i	i	i	99	i
CN(C)c1ccc(CN(C(=O)c2cc3ccccc3oc2=O)C2CCS(=O)(=O)C2)cc1 (configuration not stated)	i	i	i	i	89	i
O=S(=O)(Nc1ncccn1)c1ccc(NC(=S)Nc2ccccc2)cc1	i	i	i	i	i	i
Cc1ccc(NCCC(=O)c2cccs2)cc1Cl	i	i	i	i	i	i
O=C(Cc1ccccc1)N1CCN=C1SCc1cccc([N+](=O)[O-])c1	i	i	i	i	98	i
C=CCn1c(SCc2c(F)c(F)c(F)c(F)c2F)nc(O)cc1=O	i	i	i	i	99	i
C/C(=N/NC(=O)CSc1nc2ccccc2n1C)c1ccc(O)cc1	i	i	i	i	99	i
